Reference: PubChem BioAssay
Several values for one entry are separate records, joined by “and”; a condition that tells them apart may be missing. Identical values can stand only once.

Experiments:
[1] = tested on: Human papillomavirus type 1a protein E7 (residues 44-93); assay: HPV1a E7 fragment binders on microarrays, primary screen, biochemical, small-molecule microarray, residues 44-93, 635 nm fluorescence (AID 1108); details: small-molecule microarray binding, fluorescence 635 nm; higher = more signal;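 further: E7 fragment applied at 1 µg/mL in TBST for 1 h at 4 C; score combines spot fluorescence with its signal to noise ratio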
[2] = modulators of HCV replicon luciferase signal, primary screen, HCV replication inhibitor project, Huh7 cells, luciferase reporter (AID 1109); details: 48 h, higher = more signal;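 further: huh7 hepatoma cells harbouring a luciferase neomycin HCV replicon reporter; luciferase luminescence as measure of HCV replicon replication; test concentration not given here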
[3] = target: Left-right determination factor 2 (Homo sapiens) (UniProt O00292); assay: LEFTY2 binders on small-molecule microarrays, primary screen, biochemical, small-molecule microarray, 635 nm fluorescence scan (AID 1110); details: LEFTY2 binding, higher = more signal
Left-right determination factor 2 (Homo sapiens), sequence (O00292 whole entry, looked up): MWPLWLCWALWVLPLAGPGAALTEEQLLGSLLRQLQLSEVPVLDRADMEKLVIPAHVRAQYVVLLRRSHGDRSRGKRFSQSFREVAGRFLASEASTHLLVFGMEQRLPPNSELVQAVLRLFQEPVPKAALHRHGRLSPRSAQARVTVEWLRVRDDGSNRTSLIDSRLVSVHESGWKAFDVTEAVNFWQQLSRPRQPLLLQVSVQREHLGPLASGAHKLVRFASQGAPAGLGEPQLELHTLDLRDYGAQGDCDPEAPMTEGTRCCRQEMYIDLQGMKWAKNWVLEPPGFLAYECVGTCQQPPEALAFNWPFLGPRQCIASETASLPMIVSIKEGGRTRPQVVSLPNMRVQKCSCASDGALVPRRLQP

[4] = target: Calmodulin-1 (Homo sapiens) (UniProt P0DP23); assay: CALM1 binders on microarrays, EGTA buffer, profiling panel, biochemical, small-molecule microarray, Cy5-labelled CALM1 (AID 1111); details: Cy5-CALM1 binding fluorescence, higher = more signal;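 further: labelled calmodulin applied in Tris saline Tween buffer holding calcium plus EGTA and DTT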
[5] = target: Calmodulin-1 (Homo sapiens) (UniProt P0DP23); assay: calcium-bound CALM1 binders on microarrays, profiling panel, artefact control for SMM control-protein annotation, biochemical, small-molecule microarray, Cy5-labelled CALM1, plus calcium (AID 1112); details: Cy5-CALM1 binding fluorescence, higher = more signal;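 further: score merges spot fluorescence with signal to noise from triplicate slides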
[6] = small-molecule microarray binders of probe aWnt5a, primary screen, biochemical, biotinylated probe, 635/667 nm fluorescence (AID 1113); details: higher = more signal;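 further: score merges 667 nm fluorescence intensity with signal-to-noise per printed feature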
[7] = small-molecule microarray binders of probe aShh, primary screen, biochemical, biotinylated probe, 635/667 nm fluorescence (AID 1114); details: higher = more signal;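 further: probe is biotin-labelled aShh protein from a stem cell growth factor screen; measures binding of labelled protein to compounds printed on the slide; score merges feature fluorescence at 667 nm with signal-to-noise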
[8] = small-molecule microarray binders of probe aNog, primary screen, biochemical, biotinylated probe, 635/667 nm fluorescence (AID 1115); details: higher = more signal;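 further: probe is biotinylated aNog protein used at 0.15 µg/mL for 1 h at 4 C; z-score combines 667 nm fluorescence of each spot with its signal to noise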
[9] = target: Torsin-1A-interacting protein 1 (Homo sapiens) (UniProt Q5JTV8); assay: LAP1 binders from COS7 cell lysate, primary screen, small-molecule microarray, 635/667 nm fluorescence (AID 1116); details: COS7-hLAP1 lysate binding, 635 nm fluorescence, higher = more signal
Torsin-1A-interacting protein 1 (Homo sapiens), sequence (Q5JTV8 whole entry, looked up): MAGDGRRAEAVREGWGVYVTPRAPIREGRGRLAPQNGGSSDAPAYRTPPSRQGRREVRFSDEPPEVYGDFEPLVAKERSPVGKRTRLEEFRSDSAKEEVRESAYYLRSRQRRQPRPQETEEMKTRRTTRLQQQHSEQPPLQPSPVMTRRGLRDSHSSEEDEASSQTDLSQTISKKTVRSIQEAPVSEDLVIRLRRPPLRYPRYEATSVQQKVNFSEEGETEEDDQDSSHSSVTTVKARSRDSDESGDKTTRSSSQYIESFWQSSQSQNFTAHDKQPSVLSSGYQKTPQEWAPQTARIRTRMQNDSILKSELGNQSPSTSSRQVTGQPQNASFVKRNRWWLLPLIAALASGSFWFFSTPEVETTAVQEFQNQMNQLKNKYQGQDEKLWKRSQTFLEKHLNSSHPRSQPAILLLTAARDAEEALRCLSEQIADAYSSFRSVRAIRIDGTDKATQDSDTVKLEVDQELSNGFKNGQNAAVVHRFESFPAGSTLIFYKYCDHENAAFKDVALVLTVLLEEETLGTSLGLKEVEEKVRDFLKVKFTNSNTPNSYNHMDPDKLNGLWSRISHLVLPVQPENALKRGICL

[10] = target: Alpha-bungarotoxin (Bungarus multicinctus) (UniProt P60615); assay: alpha-bungarotoxin binders on microarray, profiling panel, artefact control for SMM control protein annotation, biochemical, small-molecule microarray, Alexa647 label, 635/667 nm fluorescence (AID 1117); details: alpha-BTX-A647 binding fluorescence, higher = more signal
Alpha-bungarotoxin (Bungarus multicinctus), sequence (P60615 whole entry, looked up): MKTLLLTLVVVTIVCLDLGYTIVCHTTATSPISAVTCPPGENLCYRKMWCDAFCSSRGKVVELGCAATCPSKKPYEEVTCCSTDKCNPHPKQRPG

Row | SMILES | composite z-score [1] | z-score [2] | composite z-score [3] | composite z-score [4] | composite z-score [5] | composite z-score [6] | composite z-score [7] | composite z-score [8] | composite z-score [9] | composite z-score [10]
1 | C=C[C@@H](C)[C@@H](O)c1ccc(OCCO)cc1 | -1.62 and -1.54 | -0.934 and -0.376 | -2.93 and -2.01 | -0.905 and -0.8 | 0.129 and 0.206 | -0.286 and -0.27 | -0.221 and -0.17 | -0.512 and -0.141 | -0.603 and 1.44 | -1.5 and -1.44
2 | C=CCN(CCCCC)C(=O)C1N(C(C)(C)CO)C(=O)C2C(C(=O)O)C3C=CC21O3 (stereo not given) | -2.03 and -0.698 | -0.954 and -0.659 | -1.51 and -1.83 | -0.569 and -0.284 | 0.515 and 1.07 | -0.297 and -0.176 | -0.0626 and -0.138 | -0.0809 and 0.274 | -1.47 and -0.47 | -1.26 and -2.68
3 | C=CCN(CCCCC)C(=O)C(c1cccs1)N(CCOCCO)C(=O)/C=C\C(=O)O (stereo not given) | -1.74 and -0.0507 | -0.572 and 0.96 | -0.828 and -1.56 | -1.04 and -0.776 | -0.408 and 0.326 | -0.135 and -0.199 | -0.223 and -0.283 | -0.308 and 0.0644 | -0.922 and -0.405 | -0.676 and 1.14
4 | CC(C)=NOCc1ccc(-c2cn([C@@H]3COC[C@H]3O)nn2)cc1 | -0.0942 | 0.28 | 0.679 | 0.676 | -0.358 | -0.143 | -0.17 | -0.248 | 0.507 | -0.175
5 | C=CCN(CCCC)C(=O)C(c1cccs1)N(C(=O)/C=C\C(=O)O)c1c(Cl)cccc1CO (stereo not given) | -1.23 and -1.01 | -0.765 and -0.992 | -3.75 and -3.83 | -0.731 and -0.883 | 0.215 and 0.584 | -0.328 and -0.303 | -0.0769 and -0.221 | -0.0173 and -0.0409 | -1.53 and -1.41 | -1.09 and -1.15
6 | O=C(NN=C1C[C@@H](O)[C@@H](O)[C@@H]2[C@@H]3C(=O)N(Cc4ccc5c(c4)OCO5)C(=O)[C@@H]3CC[C@H]12)OCc1ccccc1 | -0.984 | 0.401 | 0.227 | -0.643 | -1.29 | 0.0718 | 0.0796 | -0.363 | -0.842 | -0.394
7 | COC(=O)C1=C(C)N(Cc2ccccc2)[C@]23O[C@](C(=O)OC)(C(=O)N2[C@@H]1c1ccccc1)[C@H]1C(=O)N(C)C(=O)[C@H]13 | 0.866 and 0.534 | -1.01 and 0.238 | 1.15 and 0.687 | 0.949 and -0.202 | 0.29 and -0.107 | -0.16 and -0.0165 | -0.237 and 0.165 | -0.108 and -0.0008 | 0.384 and 0.73 | 0.0312 and -0.0037
8 | CCOC(=O)NN=C1C[C@@H](O)[C@@H](O)[C@@H]2[C@@H]3C(=O)N(Cc4ccccc4)C(=O)[C@@H]3CC[C@@H]12 | -0.337 | -0.16 | 0.349 | -0.546 | -0.659 | 0.134 | -0.2 | -0.207 | 0.297 | -0.168
9 | CCCC[C@@H]1CN2[C@@H](CC[C@@H](C)[C@@H]2c2ccc(Br)cc2)C(=O)O1 | 1.27 and 1.07 | -1.44 and -0.195 | 0.379 and 0.292 | 0.0614 and 0.32 | -0.242 and -0.217 | -0.152 and -0.13 | 0.0756 and -0.0553 | -0.198 and 0.121 | 0.0865 and -0.0158 | 0.439 and 0.105
